About 300 (0.45%) of roughly 67,000 compounds showed an effect of 50% or more. Shown is part of a subset that was picked to be rich in strong results.

In the experiment the target is Polyketide synthase Pks13 (Mycobacterium tuberculosis (strain ATCC 25618 / H37Rv)) (UniProt I6X8D2). Kind of experiment: Mycobacterium tuberculosis Polyketide synthase 13 Thioesterase (PKS13). Format: functional. Details: scale not given: in the data most compounds retested in dose-response had high values. The settings on record: 30 µM.
Sequence of Polyketide synthase Pks13 (Mycobacterium tuberculosis (strain ATCC 25618 / H37Rv)) (I6X8D2 whole entry): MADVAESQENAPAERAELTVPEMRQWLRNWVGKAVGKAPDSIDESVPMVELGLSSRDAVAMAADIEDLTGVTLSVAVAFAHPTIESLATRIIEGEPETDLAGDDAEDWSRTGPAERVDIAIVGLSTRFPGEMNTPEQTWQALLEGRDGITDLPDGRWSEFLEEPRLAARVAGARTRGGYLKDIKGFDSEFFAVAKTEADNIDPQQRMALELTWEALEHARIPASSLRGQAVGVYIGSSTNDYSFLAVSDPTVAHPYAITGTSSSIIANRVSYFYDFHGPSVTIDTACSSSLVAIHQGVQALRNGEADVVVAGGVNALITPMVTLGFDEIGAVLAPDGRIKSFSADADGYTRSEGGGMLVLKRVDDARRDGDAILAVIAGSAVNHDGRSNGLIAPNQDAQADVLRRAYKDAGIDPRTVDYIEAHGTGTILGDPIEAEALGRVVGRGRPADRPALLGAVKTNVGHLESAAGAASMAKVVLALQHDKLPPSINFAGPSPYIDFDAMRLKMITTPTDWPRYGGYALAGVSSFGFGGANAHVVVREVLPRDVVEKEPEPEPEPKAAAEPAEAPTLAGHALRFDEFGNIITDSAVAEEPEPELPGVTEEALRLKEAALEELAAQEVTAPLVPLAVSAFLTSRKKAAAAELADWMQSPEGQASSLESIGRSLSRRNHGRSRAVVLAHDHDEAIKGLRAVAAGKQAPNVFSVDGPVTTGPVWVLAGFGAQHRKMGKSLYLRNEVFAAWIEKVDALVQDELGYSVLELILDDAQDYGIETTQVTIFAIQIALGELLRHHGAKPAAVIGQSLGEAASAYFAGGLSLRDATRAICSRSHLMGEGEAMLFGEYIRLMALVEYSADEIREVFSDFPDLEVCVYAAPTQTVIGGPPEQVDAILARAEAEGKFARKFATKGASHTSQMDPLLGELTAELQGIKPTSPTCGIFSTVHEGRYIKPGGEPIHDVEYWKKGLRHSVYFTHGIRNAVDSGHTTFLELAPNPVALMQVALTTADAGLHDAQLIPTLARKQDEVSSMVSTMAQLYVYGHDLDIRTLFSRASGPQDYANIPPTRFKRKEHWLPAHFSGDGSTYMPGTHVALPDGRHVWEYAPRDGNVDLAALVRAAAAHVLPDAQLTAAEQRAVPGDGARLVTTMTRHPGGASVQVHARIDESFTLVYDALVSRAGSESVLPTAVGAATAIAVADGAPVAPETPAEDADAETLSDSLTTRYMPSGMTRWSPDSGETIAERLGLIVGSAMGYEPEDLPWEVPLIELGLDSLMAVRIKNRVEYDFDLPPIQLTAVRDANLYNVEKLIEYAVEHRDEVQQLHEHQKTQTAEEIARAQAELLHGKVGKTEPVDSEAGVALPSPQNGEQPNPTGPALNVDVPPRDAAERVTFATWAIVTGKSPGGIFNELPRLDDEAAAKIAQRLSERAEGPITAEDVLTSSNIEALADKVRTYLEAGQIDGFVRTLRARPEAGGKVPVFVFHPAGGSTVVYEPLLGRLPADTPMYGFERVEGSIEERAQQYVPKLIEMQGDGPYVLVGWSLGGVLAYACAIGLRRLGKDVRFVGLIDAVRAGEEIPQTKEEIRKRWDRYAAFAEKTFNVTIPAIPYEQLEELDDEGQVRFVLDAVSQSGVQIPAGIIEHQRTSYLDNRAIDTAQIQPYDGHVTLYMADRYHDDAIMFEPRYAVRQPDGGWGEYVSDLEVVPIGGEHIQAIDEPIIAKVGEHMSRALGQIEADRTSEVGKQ
As to `O=C(c1cc2cc(F)ccc2[nH]1)N1CCC(Nc2cccnn2)CC1`, the Percent Effect is -12.9%. As to `CCS(=O)(=O)N1C[C@@H]2CN(Cc3ccco3)CCO[C@@H]2C1`, the Percent Effect is -0.26%. Consider `O=C(N[C@H]1CN(Cc2cccs2)[C@@H]2CCCO[C@H]12)c1cccnc1`, for which the Percent Effect was -28.5%.

As for `CNS(=O)(=O)c1csc(C(=O)N(C)Cc2sccc2C)c1`, the Percent Effect came to -17.6%.

For `CCc1nnc(CN2CCOC(Cn3cc(C)cn3)C2)o1` (stereo unspecified), the Percent Effect was 52.7%. With `Cc1nc2cc(C3CCCCN3C(=O)C3CC3)nn2c(O)c1C` (stereo unspecified) the figure was 9.02%; with `Cn1ccc(C(=O)NCc2cccc(CN3CCCC3)c2)cc1=O`, 56.3%; with `Cc1cc(C(=O)NCCN2CCC(C)CC2)nn1C(C)(C)C`, -8.5%. Consider `COCCN1C[C@@H]2CN(c3ncc(F)cn3)C[C@@H]2C1=O`, for which the Percent Effect is -5%. In the case of `COCCN1C(=O)[C@]2(CC[C@@H]3CN(Cc4ccccc4F)C[C@@H]32)N=C1C`, the Percent Effect was found to be -17.4%. In the case of `Cn1c(Cn2ncc(N3CCCCC3)cc2=O)nc2ccccc21`, the Percent Effect is 91%.

Turning to `CS(=O)(=O)c1ccc(-c2cc(C3CC3)c(C#N)c(N)n2)cc1`, the Percent Effect came out at 62.7%. In the case of `O=S(=O)(C1CC1)N1CCO[C@@H]2CN(Cc3ccco3)C[C@@H]2C1`, the Percent Effect was -22.6%. On to `CC(=O)NC[C@@]1(COc2cnccn2)C[C@@H](O)[C@@H](O)C1`, for which the Percent Effect stood at -8.58%. For `Cc1cccc(CN2C(=O)CC[C@@H]3[C@H]2CCN3C(=O)c2ccsc2)n1`, the Percent Effect is -13.6%. In the case of `O=C(c1ccc(-n2ccnc2)cc1)N1CCCC1`, the Percent Effect was -36.5%. Turning to `CC(NC(=O)Nc1cccnc1N1CCCC1)c1ccncc1` (stereo unspecified), the Percent Effect is 0.204%. As for `COCCN1C[C@@H]2CN(c3ncccn3)C[C@@H]2C1=O`, the Percent Effect was found to be 54.8%. With `Cc1cc(CN2C[C@@H]3COC[C@@H](C(=O)N4CCCCO4)[C@@H]3C2)oc1C` the figure was -7.51%; with `O=C(COC[C@H]1CC[C@H]2[C@H](CCN2c2ncccn2)O1)N1CCCC1`, -9.39%. Take `CCc1cc(C(=O)N2CCC(c3cc4ncccc4cn3)CC2)no1`: the Percent Effect is -21.6%. As to `O=C(CSc1ccccn1)N1CCN(CCO)[C@@H]2CS(=O)(=O)C[C@@H]21`, the Percent Effect is 0.423%. Regarding `CCOc1cc(C)ccc1NS(=O)(=O)c1cc(C)c(C(=O)O)s1`, the Percent Effect is -26.3%.

As to `CC(C)(O)CCc1cccc(C(=O)N[C@@H](CO)C(N)=O)c1`, the Percent Effect is 10.3%. `O=C([C@H]1CC[C@@H]2[C@@H](CCN2C2CCOCC2)O1)N1CCOCC1`: the Percent Effect was 5.19%. Consider `Cn1cc(CN2C[C@@H](NC(=O)c3cscn3)[C@H]3OCCC[C@H]32)cn1`, for which the Percent Effect is -41.4%. `CC(C)c1cc(C(F)(F)F)n2nc(CCC(=O)O)nc2n1`: the Percent Effect was found to be 5.23%.

With `Cc1csc2ncc(-c3ccnc(N4CCCC4)n3)c(=O)n12`, the Percent Effect was found to be 137%.

Regarding `Cc1ccn2c(=O)cc(CSCC(=O)Nc3nnc(C(C)C)s3)nc2c1`, the Percent Effect is -42%. Take `CCCn1nnc(NCc2ccc(-c3ccc(Br)cc3)o2)n1`: the Percent Effect turned out to be 50.3%. For `O=C(Nc1cnccn1)[C@H]1CO[C@H]2CCN(c3ncc(F)cn3)C[C@H]2C1`, the Percent Effect is -40.3%. On to `c1cnc(N2CCC3(CCCN(CC4CCCCC4)C3)C2)cn1` (stereo unspecified), for which the Percent Effect came out at 66.6%. `COCC(=O)N1CCC(c2cc(C(F)(F)F)n3ccnc3n2)CC1`: the Percent Effect stood at 61.5%. With `Cc1ccoc1C(=O)N1CC[C@@H]2CN(C3CCOCC3)CCO[C@@H]2C1` the figure was -13.2%. On to `COCC(=O)NC[C@H]1C[C@@H]2CCN1C[C@@H]2CN1CCc2ccccc2C1`, for which the Percent Effect was -21.5%.

Take `Cn1cc(CN2C[C@@H]3COC[C@@H](C(=O)N4CCCCO4)[C@@H]3C2)cn1`: the Percent Effect turned out to be -30.5%. With `COc1ccc2c(C(=O)N(C)C)cc(-c3cnc(N)nc3)nc2c1`, the Percent Effect was determined as 75.3%. With `CC(C)C(=O)N1CC[C@@H]2[C@H](CC1)N(Cc1cccnc1)CCS2(=O)=O` the figure was -7.83%; with `CC(C1CC1)N(C)C(=O)c1cnc(-c2ccc3c(c2)OCO3)s1` (stereo unspecified), -13%; with `CCS(=O)(=O)N1C[C@H]2CC[C@@]3(N=C(C)N(CC(C)C)C3=O)[C@H]2C1`, -10.2%. Regarding `Cc1noc(C)c1CN1C[C@@H]2CCCO[C@@H]2[C@H](Nc2ccccn2)C1`, the Percent Effect amounted to -22.7%.

On to `CN(Cc1ccccc1)C(=O)c1nc(S(C)(=O)=O)n2ccccc12`, for which the Percent Effect was determined as -33.7%.

Turning to `CN(C)S(=O)(=O)c1ccc(-c2nc(C#N)c(NC3CC3)o2)o1`, the Percent Effect turned out to be 73.3%. With `COC(=O)c1sc2cccc(F)c2c1CNC(=O)C1CCOC1` (stereo unspecified), the Percent Effect was found to be 68.2%. `CCS(=O)(=O)N1C[C@H]2CN(c3cnn(C)c3)C(=O)[C@H]2C1`: the Percent Effect is -4.27%.

Turning to `CC(C)(NC(=O)c1ccc(-c2ccc(F)cc2)s1)C(N)=O`, the Percent Effect is -17.8%. On to `COCCN1C[C@H]2CC[C@@H]1CN(CC(=O)Nc1ccn(C)n1)C2`, for which the Percent Effect was -11.6%. As to `COCCCN1C(=O)CC[C@H]2CN(Cc3cc4ccccc4o3)CC[C@H]21`, the Percent Effect worked out at -4.88%. As for `Cc1cc(-c2cnc(NC3CCCCC3)nc2-c2ccco2)on1`, the Percent Effect was 15%.

For `Cc1ccc(N2CCO[C@H]3CN(Cc4ccc(F)cc4)C[C@H]32)nn1`, the Percent Effect stood at 4.79%. For the compound `CN1CCN(C(=O)N2C[C@H]3CC[C@@H]2CN(Cc2ccccc2)C3)CC1`, the Percent Effect is 7.3%.

In the case of `CN1CCCC1c1cccc(Cc2ccccc2F)n1` (stereo unspecified), the Percent Effect is -56.2%. Regarding `CCc1ccc(S(=O)(=O)NCC2CCN(c3cnccn3)CC2)s1`, the Percent Effect was found to be 56.2%. Consider `CCCOc1cccc(NS(=O)(=O)c2cc(C(=O)O)cs2)c1`, for which the Percent Effect is 40.8%. Regarding `CCOC1CCN(CCc2nc(-c3cccc(Cl)c3)no2)CC1`, the Percent Effect was 8.68%. Regarding `Nc1cc(C(=O)NCC2CCN(Cc3ccncc3F)C2)ccn1` (stereo unspecified), the Percent Effect was found to be 141%. Consider `CN1CCCC[C@@H]2[C@H]1[C@@H](c1ccccc1)CCN2C(=O)c1ccncc1`, for which the Percent Effect is 37.2%. With `Cc1ccc(NC(=O)c2nc3c(s2)CCCN3C(=O)C2CC2)cn1`, the Percent Effect was found to be 56.3%. With `COCCn1c2c(ccc1=O)CCN(Cc1ccoc1)CC2` the figure was 19%; with `Cn1cc(NC(=O)c2ccccn2)cc(Cl)c1=O`, -33.4%; with `CCc1cccc2cc(CNCCCN3CCOCC3)c(=O)[nH]c12`, 16.5%. On to `O=C(C1CCC1)N1C[C@@H]2CC[C@H](C1)N(S(=O)(=O)c1ccccc1)C2`, for which the Percent Effect is -44.5%. For `N#Cc1ccc(N2CCCC(CO)(CCOc3ccccc3)C2)nc1` (stereo unspecified), the Percent Effect is 13.8%.

As for `Cc1ccoc1-c1nnc(CN2CCOC(Cn3cccn3)C2)o1` (stereo unspecified), the Percent Effect worked out at -3.25%. For `CNCCNc1ccc(-c2nc(-c3cccc(OC)c3OC)no2)cn1`, the Percent Effect is -36.1%. With `Cc1nnc([C@H]2CC[C@@H]3[C@@H](CCN3CC3CCOCC3)O2)o1` the figure was -25.5%. Take `CC(C)c1cc(N2CCC[C@H](N)C2)n2nccc2n1`: the Percent Effect came to -7.75%. For `Cn1c(NCC(=O)N2CCCCC2)c(C#N)c(=O)n(C)c1=O`, the Percent Effect is -9.87%.

For the compound `Cc1ccc(-c2noc(CC[C@@H]3CCCN4CCCC[C@H]34)n2)nn1`, the Percent Effect is -24.6%. With `COCCN1CCc2cc(C(=O)NC(C)C)c(NCC3CC3)nc2CC1` the figure was 45.7%. Take `O=C([C@@H]1COC[C@H]2CN(C3CCOCC3)C[C@H]21)N1CCCO1`: the Percent Effect is 35.9%. In the case of `CC[C@H](C)[C@H](N)C(=O)Nc1nc(-c2cnc(N(C)C)nc2)cs1`, the Percent Effect is 146%. As to `CN1CCc2cc(C(=O)N(C)C)c(NCC3CC3)nc2CC1`, the Percent Effect is -5.51%. As to `Cc1cc(C)nc(N2CC[C@@]3(O)CCN(S(=O)(=O)N(C)C)C[C@H]3C2)n1`, the Percent Effect was -22.2%.

Turning to `Fc1ccc(CN2CCO[C@H]3[C@H](Oc4ccccn4)CC[C@@H]32)cc1`, the Percent Effect worked out at 13.6%. On to `Cc1c(C(=O)N2CCOCC2)nnn1-c1ccc2ncccc2c1`, for which the Percent Effect was found to be 67.3%.

Turning to `CN(C)S(=O)(=O)c1ccc(-c2nc(C#N)c(NC(C)(C)C)o2)o1`, the Percent Effect is -2.58%. Consider `CCCSCC(=O)N1C[C@H]2CC[C@@H]1CN(c1ncccn1)C2`, for which the Percent Effect was -17%.

Regarding `NC(=O)CSc1nccc(-c2ccc3c(c2)OCO3)n1`, the Percent Effect amounted to 59.5%.

For the compound `Cc1ccc(CN2CC[C@H]3NC(=O)CC[C@@H]32)o1`, the Percent Effect is -15.3%. With `CSCCCN1C[C@H]2CC[C@@H]1CN(Cc1[nH]cnc1C)C2` the figure was -11.9%; with `O=C(c1ccc(COc2ccc(Cl)cc2)o1)N1N=CCC1(O)C(F)(F)F` (stereo unspecified), 73.2%.

Take `N#Cc1cccc(N2CCC3(CC2)Nc2ccccc2NC3=O)n1`: the Percent Effect worked out at -22.8%. For the compound `Cc1ccc(Cl)cc1C(=O)N1CCC2(CC1)c1ccccc1[C@@H](N)[C@@H]2O`, the Percent Effect is -27.1%. With `Cc1cc(C)n(-c2cncc(NCCC(=O)NC(C)C)n2)n1` the figure was 62.4%. With `Fc1cnc(N2CC[C@@H](N3CCOCC3)[C@@H]2Cc2ccncc2)nc1`, the Percent Effect was -11.8%.

Consider `Cc1cc(C)n(-c2cncc(NCCNS(C)(=O)=O)n2)n1`, for which the Percent Effect worked out at 59.2%.

`Cc1ccnn1-c1ccc(C(=O)N2CCN(c3cnccn3)CC2)cc1`: the Percent Effect was 1.07%. Take `Cc1cccc(-c2ccc(C(=O)NCCN(C)C3CC3)c(=O)[nH]2)c1`: the Percent Effect was -29.9%. In the case of `CN(C)C(=O)c1cn[nH]c1C1(C)CCCN(Cc2ccccn2)C1` (stereo unspecified), the Percent Effect was -25%. As to `COCCN1C[C@@H]2CN(Cc3ccoc3)CCC[C@]2(C(=O)O)C1`, the Percent Effect is -27.8%. For `Cc1ncc(CN2CCCC2)c2cc(C(=O)c3ccc(Br)cc3)oc12`, the Percent Effect stood at -4.91%. In the case of `O=C(c1cc(F)cc(F)c1)N1C[C@H]2CNC[C@H]2C1`, the Percent Effect was -29.4%. `COCCN1C[C@H]2CN(C(=O)c3ccc4c(c3)OCO4)CCN2C1=O`: the Percent Effect was found to be 8.89%. For `Cc1cc(C)n(-c2cncc(NCCNC(=O)C(C)(C)C)n2)n1`, the Percent Effect was 27%. For `COC(=O)CNC(=O)Cn1ccc2cccc(OC)c21`, the Percent Effect is -29.2%. For `Cc1ncsc1C(=O)OCC1CCN(c2ccccc2)C1` (stereo unspecified), the Percent Effect was 30.2%. As to `CCOC(=O)[C@@H]1[C@@H](c2ccccc2)CN2CCN(S(C)(=O)=O)C[C@H]12`, the Percent Effect is -1.54%. `CCn1cc(-c2cc(-c3cc(CC(=O)O)cs3)nc(N)c2C#N)c(C)n1`: the Percent Effect was -51.8%. As to `CCC(CNc1ncnc2oc(C)nc12)Cc1ccccc1` (stereo unspecified), the Percent Effect was -13.8%. With `COC(=O)CNC(=O)c1scnc1C` the figure was -29.3%. Regarding `COCCNc1nc2c(c(NCC3CCOC3)n1)CCNCC2` (stereo unspecified), the Percent Effect was 89.6%. Take `c1ccc(CO[C@@H]2C[C@H]3CN(c4ncccn4)CCN3C2)nc1`: the Percent Effect was determined as -22%.

As to `O=C(c1ncccn1)N1C[C@H]2CCC[C@@]2(COCc2ccncc2)C1`, the Percent Effect was -14.6%. On to `Cc1noc([C@@H]2CCO[C@@H]3CCN(Cc4cccs4)C[C@@H]32)n1`, for which the Percent Effect was 2.92%. Turning to `O=C(NC1CCCC1)[C@@H]1CN(Cc2nccs2)C[C@H]2OCC[C@H]21`, the Percent Effect was -23.6%. As for `O=C1CC(c2ccccc2)c2sc(C(=O)O)c(-c3ccccc3)c2N1` (stereo unspecified), the Percent Effect was -32%.

Regarding `O=C(c1cc(-c2ccco2)nc2c(Cl)cccc12)N1C[C@H]2CNC[C@H]2C1`, the Percent Effect was -42.7%. Turning to `CCN1CCC(CNCc2c[nH]nc2C(C)(C)C)C1` (stereo unspecified), the Percent Effect is -27.2%. As to `Cc1cccc(CN2C[C@@H]3COC[C@]3(COc3cccnc3)C2)n1`, the Percent Effect amounted to 8.46%.

Turning to `c1cc(CN2C[C@H](OCC3CCOCC3)[C@H]3COC[C@H]32)cs1`, the Percent Effect came to 1.55%.

The record behind these values is ChEMBL document CHEMBL3988442, “University of Dundee, Small-Polar-MMV Screening Library” (2021).
